Results reported in PubChem BioAssay (EPA / NIEHS).
Records with an inconclusive call do not appear. Active and inactive are the calls of the source. The calls were made as follows: active = hit-call score of the fitted dose curve at least 0.9, where 1 is the maximum; inconclusive = response in the unintended direction; inactive = score below 0.9.

Assays:
[1] = TOX21_p53_BLA_p2_viability: Viability Assessment in the Tox21 HCT-116 p53 Agonism Beta-lactamase Assay, Phase 2 (AID 2283591);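 also: compound exposure lasted 16 h at 37 °C; actives lower the ATP signal meaning cytotoxicity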
In short: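 Cytotoxicity readout: CellTiter-Glo ATP luminescence, 30 min at room temperature, after the beta-lactamase read. Cells were HCT116 exposed 16 h at 37C to compounds pin-transferred at 217-fold dilution from DMSO stocks.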

[2] = biological target: Cellular tumor antigen p53 (Homo sapiens) (UniProt P04637); test: TOX21_p53_BLA_p2_ratio: Tox21 HCT-116 p53 Agonism Beta-lactamase Assay, Ratio, Phase 2 (AID 2283592)
Sequence of Cellular tumor antigen p53 (Homo sapiens) (P04637 whole entry, looked up): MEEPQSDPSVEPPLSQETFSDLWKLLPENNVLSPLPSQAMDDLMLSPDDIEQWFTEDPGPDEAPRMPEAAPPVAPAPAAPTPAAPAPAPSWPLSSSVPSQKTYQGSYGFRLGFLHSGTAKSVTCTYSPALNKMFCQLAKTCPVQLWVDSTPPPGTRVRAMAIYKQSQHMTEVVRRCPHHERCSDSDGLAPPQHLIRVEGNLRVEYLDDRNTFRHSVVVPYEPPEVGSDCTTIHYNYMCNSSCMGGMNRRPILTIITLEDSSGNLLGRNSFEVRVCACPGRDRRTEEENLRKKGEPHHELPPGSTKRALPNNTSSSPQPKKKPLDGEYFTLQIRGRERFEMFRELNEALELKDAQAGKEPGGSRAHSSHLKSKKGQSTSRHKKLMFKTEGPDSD
In short: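 HCT-116 cells with p53-responsive beta-lactamase reporter, 4000 cells/well, preincubated 5 h, then compound in DMSO (217-fold dilution) for 16 h at 37C. CCF4-AM substrate 2 h at room temperature; 460/530 nm emission ratio fitted upward versus DMSO.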

[3] = TOX21_p53_BLA_p3_viability: Viability Assessment in the Tox21 HCT-116 p53 Agonism Beta-lactamase Assay, Phase 3 (AID 2283593);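 also: cells exposed to compound for 16 h before reading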
In short: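 Cellular ATP was quantified by CellTiter-Glo luminescence, read after 30 min at room temperature. Beforehand, HCT116 cells (4000/well) received compound 5 h post-seeding, 217-fold diluted from DMSO, then incubated 16 h at 37C.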

[4] = biological target: Cellular tumor antigen p53 (Homo sapiens) (UniProt P04637); test: TOX21_p53_BLA_p3_ratio: Tox21 HCT-116 p53 Agonism Beta-lactamase Assay, Ratio, Phase 3 (AID 2283596)
In short: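 HCT116 p53-bla cells (4000/well) given compound in DMSO (217-fold dilution) after 5 h, incubated 16 h at 37C. CCF4-AM substrate 2 h at room temperature; 460/530 nm emission ratio, gain fitted against DMSO.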

[5] = TOX21_p53_BLA_p4_viability: Viability Assessment in the Tox21 HCT-116 p53 Agonism Beta-lactamase Assay, Phase 4 (AID 2283597);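 also: hits lower the luminescence signal meaning cytotoxicity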
In short: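 HCT-116 p53-bla cells, 4000/well, dosed after 5 h attachment and incubated 16 h at 37 °C, 5% CO2. Viability from CellTiter-Glo ATP luminescence after 30 min at room temperature, taken after the beta-lactamase read; loss of signal indicates cytotoxicity.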

[6] = biological target: Cellular tumor antigen p53 (Homo sapiens) (UniProt P04637); test: TOX21_p53_BLA_p5_ratio: Tox21 HCT-116 p53 Agonism Beta-lactamase Assay, Ratio, Phase 5 (AID 2283599)
In short: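 Beta-lactamase reporter ratio (blue 460 nm over green 530 nm, 405 nm excitation) after 2 h CCF4-AM loading, in HCT-116 cells exposed 16 h at 37 C to compounds pinned at 217-fold dilution. Increases relative to DMSO baseline scored.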

[7] = TOX21_p53_BLA_p5_viability: Viability Assessment in the Tox21 HCT-116 p53 Agonism Beta-lactamase Assay, Phase 5 (AID 2283600)
In short: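 HCT-116 p53 beta-lactamase reporter cells, 4000/well, were exposed to compound (pin transfer, 217-fold dilution) for 16 hours at 37C. Cellular ATP was read by CellTiter-Glo luminescence after 30 min at room temperature.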

[8] = biological target: Cellular tumor antigen p53 (Homo sapiens) (UniProt P04637); test: TOX21_p53_BLA_p4_ratio: Tox21 HCT-116 p53 Agonism Beta-lactamase Assay, Ratio, Phase 4 (AID 2283601)
In short: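 Signal is the blue/green (460nm/530nm) ratio of cleaved versus uncleaved CCF4-AM substrate, read after 2 h substrate loading. Cells were HCT116 carrying the p53-responsive beta-lactamase reporter, dosed 16 h at 37C, 5% CO2; CellTiter-Glo measured in parallel.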

Measured: AC50

CC1=C(C(=O)OC(C)C)C(c2cccc([N+](=O)[O-])c2)C(C(=O)OC2CN(C(c3ccccc3)c3ccccc3)C2)=C(N)N1 (stereo not given)
active: [1] 10.3 µM | [2] 18.3 µM | [3] 9.2 µM | [4] 17.7 µM | [5] 34.2 µM | [6] 43.6 µM | [7] 38 µM | [8] 43.5 µM

CCc1oc2ccccc2c1C(=O)c1cc(I)c(O)c(I)c1
active: [1] 23 µM | [2] 7.59 µM | [3] 26.1 µM | [4] 20.8 µM | [5] 11 µM | [7] 24.1 µM | [8] 6.73 µM
inactive: [6]

N=C1N=C(N)c2cc3ccccc3cc21
active: [1] 23.6 µM | [2] 11.6 µM | [3] 38.5 µM | [4] 18.5 µM | [5] 21 µM | [6] 15 µM | [7] 27.4 µM | [8] 19.8 µM

CC1(C)C[C@@H]1C(=O)N/C(=C\CCCCSC[C@H](N)C(=O)O)C(=O)O
inactive: all assays above

CC(C)(C)OC(=O)N1C[C@@H](F)C[C@H]1C(=O)O
inactive: all assays above

CCC(C)Nc1ccc(NC(C)CC)cc1 (stereo not given)
active: [1] 15.1 µM | [3] 22.4 µM | [4] 46.8 µM | [5] 19.2 µM | [7] 30.1 µM
inactive: [2] | [6] | [8]

O=c1cccccc1O
inactive: all assays above

Clc1ccc(COC(Cn2ccnc2)c2ccc(Cl)cc2Cl)c(Cl)c1 (stereo not given)
active: [2] 17.3 µM
inactive: all other assays above

CC(=O)c1cccc([N+](=O)[O-])c1
inactive: all assays above

Nc1cnn([C@@H]2O[C@H](CO)[C@@H](O)[C@H]2O)c(=O)n1
active: [2] 3.04 µM | [4] 2.28 µM | [6] 6.26 µM | [8] 1.34 µM
inactive: all other assays above
